# Test results taken from PubChem BioAssay (NCI).
# Compounds without any hit were thinned out: in the full panel of roughly 83,000, 20% have a hit.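 Cell lines were cultured in 96-well plates, exposed to a single compound concentration, and assessed for percent growth 48 hours later.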 Unmarked numbers belong to inactive results. Calls of active or inactive are those of the source. The calls were made as follows: active = growth percent below 10; inactive = the rest.
# Test system: ACHN renal
# Experiment: NCI-60 one-dose screen, 48 h (100 = growth as untreated, 0 = no growth, -100 = all killed)
# Conditions: 10 µM unless noted
row,Structure (SMILES),growth
1,COc1ccc2c(c1)C(=O)c1c-2c(=O)n(CCCCCCC(=O)NO)c2ccccc12,-57.8% (active)
2,CCC(C)(C)C(=O)O[C@H]1C[C@@H](C)C=C2C=C[C@H](C)[C@H](CC[C@@H]3C[C@@H](O)CC(=O)O3)[C@H]21,14.7%
3,CCC1=C(c2ccc(OC)cc2)C(C)(C)Oc2c1ccc(O)c2CN1CCCC1,57.5%
4,CCCCCCCCCCCCCCCCCC1=NC(C)(C)CN1CCO,-49.2% (active)
5,O=C(Nc1ccc(Cl)cc1)Nc1ccc(Nc2nncc3ccccc23)cc1,22.4%
6,COc1cc(C2C=C(c3ccc(C)cc3)Nc3nc(SC)[nH]c(=O)c32)ccc1Oc1ccnc2cc(Cl)ccc12 (centres undefined),55.6%
7,C=C(C[C@@](O)(C(=O)Oc1ccccc1)C(=O)C1CCCCC1)c1ccccc1,112%
8,CCCCCCCC1(C)NC(=O)NC1=O (centres undefined),101%
9,CCOC(=O)c1c(C)c(C(=O)OCC)n(C)c1C,95.6%
10,COc1ccc(-c2cncn2-c2ccc(-c3nc4cc(OC)c(OC)c(OC)c4s3)cc2)cc1N,59.6%
11,CCc1[nH]nc(-c2ccc(OC)cc2)c1-c1ccccc1OCCN(CC)CC,98.5%
12,COc1ncc(-c2ccc3nccc(C#CCN4CCN(S(C)(=O)=O)CC4)c3c2)cc1NS(=O)(=O)c1ccc(F)cc1F,13.2%
13,COc1ccc2c(c1)C(=O)c1c-2c(OCCCN(C)C)nc2cc(Br)ccc12,3.65% (active)
14,N#Cc1c(N)[nH]c(S)c1C#N,93.6%
